Laboratory results as given in PubChem BioAssay (NCATS).
Inconclusive results are not listed. Activity calls are given as the source filed them. Calls come from the whole dose curve; as a rule, active = well fitted cell-killing curve with a large enough effect; inconclusive = small, poorly fitted or top-dose-only effect, or effect the other way; inactive = no such curve, though single readings can be large or run the other way.

test: Quantitative High-Throughput drug screen in 47 multiple myeloma cell lines against the NCATS MIPE library collection: KMS12PE_JCRB cell viability assay (AID 1918972); settings: KMS12PE myeloma viability, CellTiter-Glo ATP, 48 h; series mostly up to 45.8 µM; note: nearly all actives have a fitted effect of over 30% in size
Source text: PI: Beverly A. Mock Ph.D.
Laboratory of Cancer Biology and Genetics,
Center for Cancer Research, National Cancer Institute,
National Institute of Health, Bethesda, Maryland
Drug resistance and disease progression are common in multiple myeloma (MM) patients, underscoring the need for new therapeutic combinations. […] We hypothesized that effective combinations would reduce MYC expression and enhance p16 activity. […] These preclinical data identify potentially useful drug combinations for evaluation in drug-resistant MM and reveal potential mechanisms of combined drug sensitivity.
Described herein is the primary MIPE qHTS used to cherrypick compounds. Validated compounds were then further tested for potential synergistic activiy.
[1] Peat TJ, Gaikwad SM, Dubois W, Gyabaah-Kessie N, Zhang S, Gorjifard S, Phyo Z, Andres M, Hughitt VK, Simpson RM, Miller MA, Girvin AT, Taylor A, Williams D, D'Antonio N, Zhang Y, Rajagopalan A, Flietner E, Wilson K, Zhang X, Shinn P, Klumpp-Thomas C, McKnight C, Itkin Z, Chen L, Kazandijian D, Zhang J, Michalowski AM, Simmons JK, Keats J, Thomas CJ, Mock BA. Drug combinations identified by high-throughput screening promote cell cycle transition and upregulate Smad pathways in myeloma. Cancer Lett. 2023 Aug 1;568:216284. doi: 10.1016/j.canlet.2023.216284. Epub 2023 Jun 24. PMID: 37356470; PMCID: PMC10408729.
SEQUENCE No. (e.g., 1, 2, 3, etc.); […] (e.g., Cells, Incubation, Reagent, etc.); VALUE and DESCRIPTION.
1; Cells; 5 uL; white, solid bottom 1536-well Greiner assay plate.
2; Compounds; 23 nL; Kalypsis pin tool (Wako USA) equipped with a 1536-well pin head to transfer to the assay plates.
3; Incubation; 48 hours; 37C incubation.
4; Reagent;5uL; CellTiter Glo (Promega).
5; Detector; 425V; Luminescence; Viewlux PerkinElmer.
NOTES (numbers refer to Sequence numbers above)
1. The cell-based screening methods employed in this study were like those previously published. Briefly, the corresponding myeloma cell lines were screened in 1,536-well plates with 500 cells, 5-uL per well for inhibition of cell viability (assessed by measuring ATP levels with CellTiterGlo).
2. NCATS MIPE 4.0 library of approved and investigational drugs were added using the Kalypsis pin tool. Wells treated with DMSO only for 100% viability and media only wells for 0% viability were used as controls.
3. The assay plates were covered and incubated for 48 hours in a 37C, 5% CO2 incubator with controlled humidity.
4. After 48 hours, CellTilter-GloTM luminescent substrate mix (Promega) reagent was added to the assay plate and plates we incubated for 5 min at room temperature.
5. Signal was measured as median relative luminescence units on a ViewLux (PerkinElmer) multiplate reader.
[1] Heske CM, Davis MI, Baumgart JT, Wilson K, Gormally MV, Chen L, Zhang X, Ceribelli M, Duveau DY, Guha R, Ferrer M, Arnaldez FI, Ji J, Tran HL, Zhang Y, Mendoza A, Helman LJ, Thomas CJ. Matrix Screen Identifies Synergistic Combination of PARP Inhibitors and Nicotinamide Phosphoribosyltransferase (NAMPT) Inhibitors in Ewing Sarcoma. Clin Cancer Res. 2017 Dec 1;23(23):7301-7311. doi: 10.1158/1078-0432.CCR-17-1121. Epub 2017 Sep 12. PMID: 28899971; PMCID: PMC6636827.
Potency is the fitted concentration of half-maximal effect.

SMILES	Potency
Nc1ncn([C@@H]2O[C@H](CO)[C@@H](O)[C@@H]2O)c(=O)n1	1.32 µM (active)
C[C@H](NC(=O)[C@@H](O)c1cc(F)cc(F)c1)C(=O)N[C@@H]1C(=O)N(C)c2ccccc2-c2ccccc21	inactive
CC1(C)[C@H](O[C@H]2O[C@H](C(=O)O)[C@@H](O)[C@H](O)[C@H]2O[C@@H]2O[C@H](C(=O)O)[C@@H](O)[C@H](O)[C@H]2O)CC[C@@]2(C)[C@H]1CC[C@]1(C)[C@H]2C(=O)C=C2[C@H]3C[C@@](C)(C(=O)O)CC[C@]3(C)CC[C@]21C	inactive
c1cc(N[C@@H]2CCNC2)nc(-c2cnc3ccc(-c4cn[nH]c4)cn23)c1	16.6 µM (active)
CN1[C@H]2CC(OC(=O)[C@@H](CO)c3ccccc3)C[C@H]1[C@H]1O[C@H]12 (stereo not given in full)	inactive
Cn1cnc(=N)c2[nH]cnc21	0.0935 µM (active)
O=C(NCc1ccccc1)[C@H](Cc1ccccc1)NC(=O)[C@@H]1O[C@@H]1C(=O)NCCc1ccc(O)cc1	23.5 µM (active)
COC(=O)C=CC(=O)OC	inactive
C[C@]12CCC(=O)C=C1[C@@H]1CC1[C@H]1[C@H]3[C@@H]4C[C@H]4[C@@]4(CCC(=O)O4)[C@@]3(C)CC[C@H]12 (stereo not given in full)	20.9 µM (active)
COc1cc2c(cc1OC)[C@@H]1C(=O)c3ccc4c(c3O[C@@H]1CO2)C=CC(C)(C)O4	0.372 µM (active)
C#Cc1cccc(Nc2ncnc3cc(OCCOC)c(OCCO)cc23)c1	1.48 µM (active)
CC1=C(C(=O)Nc2cc3cn[nH]c3cc2F)C(c2ccc(Cl)cc2F)N=C(c2ccnc(Cl)c2)N1 (stereo not given)	16.6 µM (active)
Cc1cc(-c2nnc3n2CCCCC3)c(C)n1-c1ccccc1	20.9 µM (active)
CC(=O)ON=C1C(c2c(O)[nH]c3cc(Br)ccc23)=Nc2ccccc21	1.48 µM (active)
CCCCCCCN(CC)CCCC(O)c1ccc(NS(C)(=O)=O)cc1 (stereo not given)	16.6 µM (active)
C=CC(=O)Nc1cccc(Nc2nc(NC3CCC(N(C)C)CC3)nc3c2ncn3C(C)C)c1 (stereo not given)	0.0118 µM (active)
CC(=CC(=O)Nc1ccccc1C(=O)O)c1ccc2ccccc2c1	23.5 µM (active)
CC(C)(C)c1nc2c3cc[nH]c(=O)c3c3cc(F)ccc3c2[nH]1	inactive
COc1cc2c(Nc3ccc(Cl)c(Cl)c3F)ncnc2cc1OCC1C[C@@H]2CN(C)C[C@H]2C1	1.87 µM (active)
COc1cc([C@@H]2c3cc4c(cc3[C@@H](O[C@@H]3O[C@@H]5CO[C@@H](c6cccs6)O[C@@H]5[C@H](O)[C@@H]3O)[C@H]3COC(=O)[C@H]23)OCO4)cc(OC)c1O	1.32 µM (active)

SMILES	Potency
CC(Oc1ccc(O)cc1)(P(=O)(O)O)P(=O)(O)O	inactive
NC(=O)c1cccc(-c2cccc(OC(=O)NC3CCCCC3)c2)c1	inactive
CNC(=O)c1cccc(-c2ccc3c(N4CCOC[C@H]4C)nc(N4CCOC[C@H]4C)nc3n2)c1	0.469 µM (active)
N#Cc1c(C2CCNCC2)cc(-c2c(O)cccc2OCC2CC2)nc1N	20.9 µM (active)
O=C(C=CC#Cc1cccc(NS(=O)(=O)c2ccccc2)c1)NO	1.18 µM (active)
O=C1NCCc2[nH]c(-c3ccncc3)cc21	6.62 µM (active)
CO[C@@H]1[C@@H](O)[C@H](O)[C@@H](n2c3c(Cl)cccc3c3c4c(c5c6cccc(Cl)c6[nH]c5c32)C(=O)NC4=O)O[C@@H]1CO	0.743 µM (active)
C[C@@H]1C(=O)O[C@H]2CC34[C@H]5C[C@@H](C(C)(C)C)C36[C@H](OC(=O)[C@@H]6O)O[C@@]4(C(=O)O5)[C@]21O (stereo not given in full)	inactive
Cc1cnc(Nc2ccc(N3CCN(C)CC3)cc2)nc1Nc1cccc(S(=O)(=O)NC(C)(C)C)c1	1.66 µM (active)
Nc1nc2c(c(=O)[nH]1)N(C=O)[C@H](CNc1ccc(C(=O)N[C@@H](CCC(=O)O)C(=O)O)cc1)CN2	inactive
COc1cc([C@@H]2c3cc4c(cc3[C@H](O)[C@H]3COC(=O)[C@@H]23)OCO4)cc(OC)c1OC	0.118 µM (active)
Oc1ccc(-c2ccc(-c3cc(Nc4cccc(CNC5CC5)c4)n[nH]3)cc2)c(O)c1	1.05 µM (active)
Nc1nc(N)c2nc(-c3cccc(O)c3)c(-c3cccc(O)c3)nc2n1	13.2 µM (active)
CCN1CCN(C(=O)N[C@H](C(=O)N[C@@H]2C(=O)N3C(C(=O)O)=C(CSc4nnnn4C)CS[C@@H]23)c2ccc(O)cc2)C(=O)C1=O	inactive
CN[C@H](CC(C)C)C(=O)N[C@H]1C(=O)N[C@@H](CC(N)=O)C(=O)N[C@@H]2C(=O)N[C@H]3C(=O)N[C@H](C(=O)N[C@H](C(=O)O)c4cc(O)cc(O)c4-c4cc3ccc4O)[C@H](O)c3ccc(c(Cl)c3)Oc3cc2cc(c3O[C@@H]2O[C@H](CO)[C@@H](O)[C@H](O)[C@@H]2O[C@H]2C[C@](C)(N)[C@H](O)[C@H](C)O2)Oc2ccc(cc2Cl)[C@H]1O	inactive
CC(C)C[C@H](NC(=O)[C@@H](NC(=O)c1cccc(-c2ccccc2)n1)[C@@H](C)O)B(O)O	0.0105 µM (active)
Cc1cnn(C)c1C(=O)Nc1cc(Nc2ccc3c(C=Cc4ccccn4)n[nH]c3c2)ccc1F	2.96 µM (active)
O=C(O)CCCCCC(=O)NN=C1CCCC1	inactive
NC1=N[C@H]2[C@H](CS[C@H]2CCCCC(=O)O)N1	inactive
O=C1NC(=O)C(=Cc2ccc3nccc(-c4ccncc4)c3c2)S1	0.332 µM (active)
